In PubChem BioAssay (EPA / NIEHS):
Inconclusive results are not listed. The source holds several records for some structures; these can differ, active in one and inactive in another. Calls of active or inactive are those of the source. How the source made its calls: active means hit-call score of the fitted dose curve at least 0.9, where 1 is the maximum; inconclusive means response in the unintended direction; inactive means score below 0.9.

Columns and labels:
[1] = ACEA_AR_agonist_AUC_viability: ACEA Biosciences xCELLigence Real-Time Cell Analysis on Androgen Receptor Agonism for Viability (AID 2283775);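 on AC50: viability read 80 hours after compound addition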
Procedure, shortened: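 Real-time impedance tracking of 22Rv1 growth, readings every 5 min for 5 h then hourly; area-under-curve viability endpoint at 80 hours, relative to DMSO. Compounds at eight concentrations, 1:4 steps, top 100 uM, n = 2.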

[2] = ACEA_AR_antagonist_AUC_viability: ACEA Biosciences xCELLigence Real-Time Cell Analysis on Androgen Receptor Antagonism for Viability (AID 2283776);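 further: hits lower the growth signal relative to DMSO meaning cytotoxicity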
Procedure, shortened: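 22Rv1 human prostate cancer cells were seeded on electrode plates, monitored overnight, then exposed to eight 1:4 dilutions from 100 uM final. Impedance-based growth kinetics at 80 h gave an AUC viability endpoint normalized to DMSO.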

For `CCCC(O)C(CC)CO` (stereo not given), the outcome [1] was “inactive”.
For `c1ccc(OCCOc2ccccc2)cc1`, the outcome [1] was “inactive” and the outcome [2] was “inactive”.
For `[Na+]`, the outcome [1] was “inactive” and the outcome [2] was “inactive”.
In the case of `NC(N)=S`, the outcome [1] is reported as “inactive” and the outcome [2] is reported as “inactive”.
With `COc1ccc(OC)cc1` the outcome [1] was “inactive”.
In the case of `c1coc(CNc2ncnc3nc[nH]c23)c1`, the outcome [1] is reported as “inactive” and the outcome [2] is reported as “inactive”.
In the case of `OCC=Cc1ccccc1`, the outcome [1] is reported as “inactive” and the outcome [2] is reported as “inactive”.
In the case of `CCOCC(C)O` (stereo not given), the outcome [1] is reported as “inactive” and the outcome [2] is reported as “inactive”.
In the case of `CC(=O)CC(=O)N(C)C`, the outcome [1] is reported as “inactive” and the outcome [2] is reported as “inactive”.
With `CC(=O)OC(C)(C)C1CC=C(C)CC1` (stereo not given) the outcome [1] was “inactive” and the outcome [2] was “inactive”.
For `CCC(C)COC(=O)CC(C)C` (stereo not given), the outcome [1] was “inactive”.
In the case of `Cc1cccc(O)c1`, the outcome [1] is reported as “inactive” and the outcome [2] is reported as “inactive”.
For `CCCCOCCOCCO`, the outcome [1] was “inactive” and the outcome [2] was “inactive”.
In the case of `CCNC(=S)NCC`, the outcome [1] is reported as “inactive” and the outcome [2] is reported as “inactive”.
For `O=C(O)C1=NN(c2ccc(S(=O)(=O)O)cc2)C(=O)C1`, the AC50 [1] was 8.67 µM (active).
In the case of `CC(=O)c1ccc2ccccc2c1`, the outcome [1] is reported as “inactive” and the outcome [2] is reported as “inactive”.
In the case of `C=CC(C)CCCC(C)(C)O` (stereo not given), the outcome [1] is reported as “inactive”.
For `CCCCN(CCCC)CCCCCCN(CCCC)CCCC`, the outcome [1] was “inactive”.
With `CCCCCCCCCOS(=O)(=O)O` the outcome [1] was “inactive” and the outcome [2] was “inactive”.
For `CCCCCCCCCO`, the outcome [1] was “inactive”.
For `CCCCCC1CCC(=O)O1` (stereo not given), the outcome [1] was “inactive” and the outcome [2] was “inactive”.
For `CC(=O)Oc1c(C)c(C)c2c(c1C)CC[C@@](C)(CCC[C@H](C)CCC[C@H](C)CCCC(C)C)O2`, the outcome [1] was “inactive”.
In the case of `O=Cc1ccccc1O`, the outcome [1] is reported as “inactive” and the outcome [2] is reported as “inactive”.
With `CC(C)(C)c1ccc(S)cc1` the outcome [1] was “inactive”.
With `C[C@]12CC[C@@H]3c4ccc(O)cc4CC[C@H]3[C@@H]1CC[C@@H]2O` the AC50 [1] was 0.05 µM (active), the outcome [1] was “inactive” and the AC50 [2] was 85.9 µM (active). For the same compound, the outcome [2] was “inactive”.
In the case of `c1ccc2scnc2c1`, the outcome [1] is reported as “inactive”.
With `CC1=CCC(=C(C)C)CC1` the outcome [1] was “inactive”.
